# According to PMC7862700, “An all-to-all approach to the identification of sequence-specific readers for epigenetic DNA modifications on cytosine”:
# What was measured:
# Assay in all cases: DAPPL (digital affinity profiling via proximity ligation, sequencing); 10 mM Tris-HCl pH 7.5, 50 mM NaCl, 1 mM DTT, 4% glycerol, room temperature, 30 min; GST-TFs on glutathione beads, 16-mer random dsDNA library, 0.1% formaldehyde crosslink after washing; high values mean tight binding
# [1] = target: T1, FEV (Homo sapiens, UniProt Q99581 1-238); details: protein: recombinant; tags: N-terminal GST; dsDNA, one strand shown
# T1 sequence: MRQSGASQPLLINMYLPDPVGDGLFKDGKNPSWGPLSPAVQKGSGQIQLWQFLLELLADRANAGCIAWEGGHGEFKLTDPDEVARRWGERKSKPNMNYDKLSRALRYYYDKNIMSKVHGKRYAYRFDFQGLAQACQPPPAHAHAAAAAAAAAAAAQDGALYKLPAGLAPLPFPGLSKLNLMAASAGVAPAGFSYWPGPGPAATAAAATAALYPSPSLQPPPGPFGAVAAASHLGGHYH
# Outline: (§1)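 Binding signal is given per hexamer as its read frequency for a factor divided by its frequency in the tag-only sample. GST-fused human transcription factors were expressed in yeast, captured on glutathione beads, barcoded with DNA and pooled with that sample, then incubated with 200 nmole of a 16-mer random double-stranded DNA library in Tris/NaCl/DTT/glycerol buffer for 30 min at room temperature. The pools were then washed, crosslinked, proximity-ligated, amplified by PCR and sequenced on an Illumina NextSeq500.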
# [2] = target: ETV5 (Homo sapiens, UniProt P41161 1-510); details: protein: recombinant; tags: N-terminal GST; dsDNA, one strand shown
# Outline: as §1
# [3] = target: HSF1 (Homo sapiens, UniProt Q00613 1-529); details: protein: recombinant; tags: N-terminal GST; chain copies: 3; dsDNA, one strand shown
# Outline: as §1
# [4] = target: T2, SPIC (Homo sapiens, UniProt Q8N5J4 1-248); details: protein: recombinant; tags: N-terminal GST; dsDNA, one strand shown
# T2 sequence: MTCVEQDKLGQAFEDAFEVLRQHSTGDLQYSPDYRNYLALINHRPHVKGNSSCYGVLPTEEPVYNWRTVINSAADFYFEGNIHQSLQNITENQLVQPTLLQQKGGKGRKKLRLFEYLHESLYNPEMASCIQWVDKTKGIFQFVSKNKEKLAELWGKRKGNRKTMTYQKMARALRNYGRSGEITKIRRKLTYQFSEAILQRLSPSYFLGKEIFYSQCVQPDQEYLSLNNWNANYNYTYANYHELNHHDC
# Outline: as §1
# [5] = target: ELF4 (Homo sapiens, UniProt Q99607 1-663); details: protein: recombinant; tags: N-terminal GST; dsDNA, one strand shown
# Outline: as §1
# [6] = target: T3, ELK4 (Homo sapiens, UniProt P28324-2 1-405); details: protein: recombinant; tags: N-terminal GST; dsDNA, one strand shown
# T3 sequence: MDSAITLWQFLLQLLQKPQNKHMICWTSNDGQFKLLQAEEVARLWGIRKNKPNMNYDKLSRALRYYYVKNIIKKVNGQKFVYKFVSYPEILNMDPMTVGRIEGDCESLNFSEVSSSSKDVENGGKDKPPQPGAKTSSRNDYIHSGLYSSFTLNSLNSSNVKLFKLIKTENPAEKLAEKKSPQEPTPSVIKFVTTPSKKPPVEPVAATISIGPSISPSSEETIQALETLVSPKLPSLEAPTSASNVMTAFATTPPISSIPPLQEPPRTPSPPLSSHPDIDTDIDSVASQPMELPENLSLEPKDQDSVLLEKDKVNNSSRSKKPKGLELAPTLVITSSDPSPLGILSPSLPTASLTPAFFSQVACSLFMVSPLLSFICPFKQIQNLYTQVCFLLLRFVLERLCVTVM
# Outline: as §1
# [7] = target: T4, ETV2 (Homo sapiens, UniProt O00321 1-342); details: protein: recombinant; tags: N-terminal GST; dsDNA, one strand shown
# T4 sequence: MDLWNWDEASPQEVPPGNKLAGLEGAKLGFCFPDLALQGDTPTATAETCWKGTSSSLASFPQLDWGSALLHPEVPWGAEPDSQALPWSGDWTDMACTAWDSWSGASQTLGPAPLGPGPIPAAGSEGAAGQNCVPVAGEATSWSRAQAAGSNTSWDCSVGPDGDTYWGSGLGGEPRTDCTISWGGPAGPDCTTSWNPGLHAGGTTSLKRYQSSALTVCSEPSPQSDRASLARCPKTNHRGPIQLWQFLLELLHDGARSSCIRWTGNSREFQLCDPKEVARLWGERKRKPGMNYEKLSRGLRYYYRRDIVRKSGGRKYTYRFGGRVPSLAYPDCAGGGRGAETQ
# Outline: as §1
# [8] = target: T5, ELF3 (Homo sapiens, UniProt P78545 1-371); details: protein: recombinant; tags: N-terminal GST; dsDNA, one strand shown
# T5 sequence: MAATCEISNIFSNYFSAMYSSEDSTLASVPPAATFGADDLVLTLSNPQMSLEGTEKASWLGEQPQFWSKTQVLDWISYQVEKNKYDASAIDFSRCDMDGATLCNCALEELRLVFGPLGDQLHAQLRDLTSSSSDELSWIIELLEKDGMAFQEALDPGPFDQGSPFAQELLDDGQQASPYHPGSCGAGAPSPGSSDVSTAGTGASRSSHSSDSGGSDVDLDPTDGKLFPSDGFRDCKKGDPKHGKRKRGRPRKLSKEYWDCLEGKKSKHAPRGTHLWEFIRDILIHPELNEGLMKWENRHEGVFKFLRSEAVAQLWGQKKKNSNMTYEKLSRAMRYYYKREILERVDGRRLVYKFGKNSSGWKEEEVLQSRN
# Outline: as §1
# [9] = target: CRX (Homo sapiens, UniProt O43186 1-299); details: protein: recombinant; tags: N-terminal GST; dsDNA, one strand shown
# Outline: as §1
# [10] = target: ETV1 (Homo sapiens, UniProt P50549 1-477); details: protein: recombinant; tags: N-terminal GST; dsDNA, one strand shown
# Outline: as §1
# [11] = target: T6, ERF (Homo sapiens, UniProt P50548 1-548); details: protein: recombinant; tags: N-terminal GST; dsDNA, one strand shown
# T6 sequence: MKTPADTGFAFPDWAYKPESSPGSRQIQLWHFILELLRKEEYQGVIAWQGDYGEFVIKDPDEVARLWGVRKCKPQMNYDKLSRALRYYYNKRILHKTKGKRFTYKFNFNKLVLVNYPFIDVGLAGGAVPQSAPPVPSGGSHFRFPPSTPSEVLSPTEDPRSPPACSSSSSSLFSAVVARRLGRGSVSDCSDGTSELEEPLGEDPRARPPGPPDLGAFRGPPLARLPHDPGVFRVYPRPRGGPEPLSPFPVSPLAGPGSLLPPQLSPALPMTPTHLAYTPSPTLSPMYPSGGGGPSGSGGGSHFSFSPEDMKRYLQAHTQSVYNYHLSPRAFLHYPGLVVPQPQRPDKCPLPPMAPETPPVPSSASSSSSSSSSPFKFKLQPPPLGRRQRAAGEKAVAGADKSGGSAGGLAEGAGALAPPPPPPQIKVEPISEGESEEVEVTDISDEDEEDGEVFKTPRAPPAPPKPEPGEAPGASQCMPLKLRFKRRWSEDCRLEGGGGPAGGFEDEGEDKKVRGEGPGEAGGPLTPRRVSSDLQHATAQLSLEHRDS
# Outline: as §1
# [12] = target: T7, ETV3L (Homo sapiens, UniProt Q6ZN32 1-361); details: protein: recombinant; tags: N-terminal GST; dsDNA, one strand shown
# T7 sequence: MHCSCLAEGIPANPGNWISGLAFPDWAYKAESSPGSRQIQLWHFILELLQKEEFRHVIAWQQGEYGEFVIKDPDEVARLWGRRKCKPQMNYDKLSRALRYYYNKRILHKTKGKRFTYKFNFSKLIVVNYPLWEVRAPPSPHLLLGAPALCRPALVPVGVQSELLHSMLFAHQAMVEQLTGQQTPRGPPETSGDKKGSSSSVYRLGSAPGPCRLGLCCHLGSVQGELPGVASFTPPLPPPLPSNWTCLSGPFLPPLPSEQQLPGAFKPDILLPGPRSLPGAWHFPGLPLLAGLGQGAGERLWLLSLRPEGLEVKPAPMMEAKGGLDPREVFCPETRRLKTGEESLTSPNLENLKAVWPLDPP
# Outline: as §1
# [13] = target: T8, ETS2 (Homo sapiens, UniProt P15036 1-469); details: protein: recombinant; tags: N-terminal GST; dsDNA, one strand shown
# T8 sequence: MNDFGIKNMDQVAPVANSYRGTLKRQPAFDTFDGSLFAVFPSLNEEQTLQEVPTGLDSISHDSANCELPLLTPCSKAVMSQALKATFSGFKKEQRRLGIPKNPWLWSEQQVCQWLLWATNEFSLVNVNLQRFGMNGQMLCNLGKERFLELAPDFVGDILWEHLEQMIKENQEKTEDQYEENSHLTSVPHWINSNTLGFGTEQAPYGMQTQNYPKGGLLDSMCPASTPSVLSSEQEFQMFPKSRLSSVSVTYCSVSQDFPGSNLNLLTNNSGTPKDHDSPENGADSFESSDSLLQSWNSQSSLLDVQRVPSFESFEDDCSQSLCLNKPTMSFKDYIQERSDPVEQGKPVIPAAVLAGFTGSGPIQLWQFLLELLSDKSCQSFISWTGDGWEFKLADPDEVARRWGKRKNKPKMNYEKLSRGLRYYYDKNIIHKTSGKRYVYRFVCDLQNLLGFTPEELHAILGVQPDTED
# Outline: as §1
# [14] = target: T9, SPDEF (Homo sapiens, UniProt O95238 1-335); details: protein: recombinant; tags: N-terminal GST; dsDNA, one strand shown
# T9 sequence: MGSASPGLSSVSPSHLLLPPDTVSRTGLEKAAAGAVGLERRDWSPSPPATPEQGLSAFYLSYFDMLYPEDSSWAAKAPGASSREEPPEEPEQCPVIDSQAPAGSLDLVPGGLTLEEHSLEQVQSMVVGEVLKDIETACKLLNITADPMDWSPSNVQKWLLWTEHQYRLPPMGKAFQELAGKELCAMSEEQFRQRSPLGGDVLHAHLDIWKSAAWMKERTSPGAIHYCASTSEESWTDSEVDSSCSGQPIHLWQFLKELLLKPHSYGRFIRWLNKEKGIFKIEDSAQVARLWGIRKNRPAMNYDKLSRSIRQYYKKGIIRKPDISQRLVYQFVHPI
# Outline: as §1
# [15] = target: T10, ETV7 (Homo sapiens, UniProt Q9Y603 1-341); details: protein: recombinant; tags: N-terminal GST; dsDNA, one strand shown
# T10 sequence: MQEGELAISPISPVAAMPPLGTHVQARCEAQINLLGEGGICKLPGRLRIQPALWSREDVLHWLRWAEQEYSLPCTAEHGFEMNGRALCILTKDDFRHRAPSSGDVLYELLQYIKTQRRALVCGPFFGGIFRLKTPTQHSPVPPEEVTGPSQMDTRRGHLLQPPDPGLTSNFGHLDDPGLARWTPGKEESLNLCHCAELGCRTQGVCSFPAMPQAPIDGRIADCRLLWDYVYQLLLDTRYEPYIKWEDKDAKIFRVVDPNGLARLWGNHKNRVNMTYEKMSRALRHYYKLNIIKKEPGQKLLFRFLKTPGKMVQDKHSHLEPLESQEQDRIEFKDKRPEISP
# Outline: as §1
# [16] = target: T11, ELF5 (Homo sapiens, UniProt Q9UKW6-2 1-255); details: protein: recombinant; tags: N-terminal GST; dsDNA, one strand shown
# T11 sequence: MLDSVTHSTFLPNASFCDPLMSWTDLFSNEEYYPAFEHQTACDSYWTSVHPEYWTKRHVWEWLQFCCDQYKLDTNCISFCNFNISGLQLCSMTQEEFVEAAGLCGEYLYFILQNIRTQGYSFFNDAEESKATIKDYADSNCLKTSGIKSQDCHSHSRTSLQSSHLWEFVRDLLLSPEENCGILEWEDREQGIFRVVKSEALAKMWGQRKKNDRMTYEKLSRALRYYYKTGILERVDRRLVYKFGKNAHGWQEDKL
# Outline: as §1
# [17] = target: T12, ETV3 (Homo sapiens, UniProt P41162-2 1-143); details: protein: recombinant; tags: N-terminal GST; dsDNA, one strand shown
# T12 sequence: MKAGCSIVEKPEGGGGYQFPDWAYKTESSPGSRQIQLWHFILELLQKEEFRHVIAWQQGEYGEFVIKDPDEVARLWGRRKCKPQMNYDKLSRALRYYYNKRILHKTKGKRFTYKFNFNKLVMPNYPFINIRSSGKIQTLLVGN
# Outline: as §1
# [18] = target: ETV6 (Homo sapiens, UniProt P41212 1-452); details: protein: recombinant; tags: N-terminal GST; dsDNA, one strand shown
# Outline: as §1
# ELF4, sequence (Q99607 whole entry): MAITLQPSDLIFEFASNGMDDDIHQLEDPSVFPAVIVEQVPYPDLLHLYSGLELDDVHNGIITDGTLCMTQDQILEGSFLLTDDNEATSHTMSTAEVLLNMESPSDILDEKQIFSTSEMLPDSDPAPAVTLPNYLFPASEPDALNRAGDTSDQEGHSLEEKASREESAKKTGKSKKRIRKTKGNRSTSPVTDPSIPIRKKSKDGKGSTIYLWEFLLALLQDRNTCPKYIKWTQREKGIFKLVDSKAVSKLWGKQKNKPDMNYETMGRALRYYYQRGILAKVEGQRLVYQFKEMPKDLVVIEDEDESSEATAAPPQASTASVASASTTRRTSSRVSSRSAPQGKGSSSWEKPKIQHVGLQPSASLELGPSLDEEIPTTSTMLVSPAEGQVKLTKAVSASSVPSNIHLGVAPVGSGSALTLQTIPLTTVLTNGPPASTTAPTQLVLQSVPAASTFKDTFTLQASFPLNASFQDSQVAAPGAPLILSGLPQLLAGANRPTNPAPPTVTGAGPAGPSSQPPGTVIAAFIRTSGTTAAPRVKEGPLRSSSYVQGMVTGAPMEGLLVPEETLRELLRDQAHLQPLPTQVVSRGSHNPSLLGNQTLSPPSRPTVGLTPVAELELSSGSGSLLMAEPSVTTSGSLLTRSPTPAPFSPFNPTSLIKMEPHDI
# ETV6, sequence (P41212 whole entry): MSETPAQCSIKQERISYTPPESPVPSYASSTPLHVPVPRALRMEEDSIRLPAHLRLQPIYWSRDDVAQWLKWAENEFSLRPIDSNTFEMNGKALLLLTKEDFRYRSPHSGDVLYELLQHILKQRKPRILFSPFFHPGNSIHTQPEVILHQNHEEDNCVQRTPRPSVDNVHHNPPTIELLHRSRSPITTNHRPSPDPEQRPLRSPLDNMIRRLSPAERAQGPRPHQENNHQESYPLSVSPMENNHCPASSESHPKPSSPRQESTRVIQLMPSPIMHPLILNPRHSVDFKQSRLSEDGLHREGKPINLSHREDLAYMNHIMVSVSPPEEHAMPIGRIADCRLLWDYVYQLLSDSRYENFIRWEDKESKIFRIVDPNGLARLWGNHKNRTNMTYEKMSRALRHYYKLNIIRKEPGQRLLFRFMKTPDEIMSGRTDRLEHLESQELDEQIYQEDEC
# HSF1, sequence (Q00613 whole entry): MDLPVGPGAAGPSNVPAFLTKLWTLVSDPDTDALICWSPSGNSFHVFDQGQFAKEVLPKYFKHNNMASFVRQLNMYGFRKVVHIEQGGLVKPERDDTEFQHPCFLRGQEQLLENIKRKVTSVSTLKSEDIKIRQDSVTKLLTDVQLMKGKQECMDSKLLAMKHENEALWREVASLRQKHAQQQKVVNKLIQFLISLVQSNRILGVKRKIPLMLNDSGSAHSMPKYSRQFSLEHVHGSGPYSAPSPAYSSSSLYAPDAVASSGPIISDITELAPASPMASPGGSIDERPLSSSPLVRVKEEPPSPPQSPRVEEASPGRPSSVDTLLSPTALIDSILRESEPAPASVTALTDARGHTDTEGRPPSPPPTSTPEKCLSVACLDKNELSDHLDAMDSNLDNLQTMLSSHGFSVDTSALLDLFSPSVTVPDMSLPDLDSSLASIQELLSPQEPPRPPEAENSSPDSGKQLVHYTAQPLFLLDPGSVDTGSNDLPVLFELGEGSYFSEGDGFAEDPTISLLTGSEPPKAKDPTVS
# ETV1, sequence (P50549 whole entry): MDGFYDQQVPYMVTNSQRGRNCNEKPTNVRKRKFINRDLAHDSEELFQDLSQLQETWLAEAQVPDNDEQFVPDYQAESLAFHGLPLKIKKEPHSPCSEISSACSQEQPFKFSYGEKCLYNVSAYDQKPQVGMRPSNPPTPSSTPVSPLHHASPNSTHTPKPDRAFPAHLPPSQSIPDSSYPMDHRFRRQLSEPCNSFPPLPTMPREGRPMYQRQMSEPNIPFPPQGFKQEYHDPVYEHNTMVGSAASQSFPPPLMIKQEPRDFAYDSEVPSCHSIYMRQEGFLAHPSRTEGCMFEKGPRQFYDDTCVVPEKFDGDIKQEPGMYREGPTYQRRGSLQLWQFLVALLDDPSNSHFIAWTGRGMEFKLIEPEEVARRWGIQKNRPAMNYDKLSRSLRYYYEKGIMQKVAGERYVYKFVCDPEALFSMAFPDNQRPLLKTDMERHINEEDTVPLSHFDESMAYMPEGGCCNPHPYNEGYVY
# ETV5, sequence (P41161 whole entry): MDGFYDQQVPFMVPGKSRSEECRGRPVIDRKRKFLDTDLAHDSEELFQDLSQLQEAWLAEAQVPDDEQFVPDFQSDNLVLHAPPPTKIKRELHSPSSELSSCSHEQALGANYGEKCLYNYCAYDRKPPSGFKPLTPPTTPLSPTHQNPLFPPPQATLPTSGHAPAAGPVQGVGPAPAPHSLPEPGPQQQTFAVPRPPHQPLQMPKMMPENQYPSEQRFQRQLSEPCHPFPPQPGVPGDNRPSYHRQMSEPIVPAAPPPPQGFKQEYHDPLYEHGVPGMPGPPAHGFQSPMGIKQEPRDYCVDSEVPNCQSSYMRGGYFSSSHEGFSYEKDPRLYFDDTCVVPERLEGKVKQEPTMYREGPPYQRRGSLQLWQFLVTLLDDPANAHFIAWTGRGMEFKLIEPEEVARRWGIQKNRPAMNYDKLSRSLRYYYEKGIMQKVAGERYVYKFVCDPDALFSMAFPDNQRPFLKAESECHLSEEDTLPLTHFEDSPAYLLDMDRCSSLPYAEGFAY
# CRX, sequence (O43186 whole entry): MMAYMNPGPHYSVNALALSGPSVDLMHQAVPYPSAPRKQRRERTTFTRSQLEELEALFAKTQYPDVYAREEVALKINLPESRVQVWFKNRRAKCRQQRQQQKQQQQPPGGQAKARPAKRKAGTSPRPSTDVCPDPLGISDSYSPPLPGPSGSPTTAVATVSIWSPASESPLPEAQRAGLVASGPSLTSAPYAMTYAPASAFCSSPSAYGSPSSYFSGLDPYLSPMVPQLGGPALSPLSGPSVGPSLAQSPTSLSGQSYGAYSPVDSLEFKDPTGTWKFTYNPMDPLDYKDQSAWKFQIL
sequence,measurement,setting,value
TCATCA,binding signal,[1],"1.12 fold enrichment (6-mer frequency, TF over GST control)"
same,binding signal,[2],"1.09 fold enrichment (6-mer frequency, TF over GST control)"
same,binding signal,[3],"1.06 fold enrichment (6-mer frequency, TF over GST control)"
same,binding signal,[4],"1.16 fold enrichment (6-mer frequency, TF over GST control)"
same,binding signal,[5],"1.18 fold enrichment (6-mer frequency, TF over GST control)"
same,binding signal,[6],"1.26 fold enrichment (6-mer frequency, TF over GST control)"
same,binding signal,[7],"1.07 fold enrichment (6-mer frequency, TF over GST control)"
same,binding signal,[8],"1.07 fold enrichment (6-mer frequency, TF over GST control)"
same,binding signal,[9],"1.07 fold enrichment (6-mer frequency, TF over GST control)"
same,binding signal,[10],"1.06 fold enrichment (6-mer frequency, TF over GST control)"
same,binding signal,[11],"1.23 fold enrichment (6-mer frequency, TF over GST control)"
same,binding signal,[12],"1.18 fold enrichment (6-mer frequency, TF over GST control)"
same,binding signal,[13],"1.15 fold enrichment (6-mer frequency, TF over GST control)"
same,binding signal,[14],"1.12 fold enrichment (6-mer frequency, TF over GST control)"
same,binding signal,[15],"1.15 fold enrichment (6-mer frequency, TF over GST control)"
same,binding signal,[16],"1.16 fold enrichment (6-mer frequency, TF over GST control)"
same,binding signal,[17],"1.22 fold enrichment (6-mer frequency, TF over GST control)"
same,binding signal,[18],"1.08 fold enrichment (6-mer frequency, TF over GST control)"
